Source: PubChem BioAssay
DAX1 inh-1 = inhibits human nuclear receptor DAX1; P51843; HEK293 Gal4-DAX1 luciferase reporter, luminescence; inhibition, % at 6.75 µM; 0.99% of 340,000 active;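 active means inhibition above the mean over all tested compounds plus 3 SD, cut at about 4.2% in these data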;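 further: 0% = DAX1-transfected cells with DMSO and 100% = empty-vector control cells with DMSO; inhibition shows as a rise in luminescence from relieved DAX1 repression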
DAX1 inh-2 = DAX1 (NR0B1) inhibition, primary screen; HEK293T StAR-luciferase reporter, SF-1/DAX-1 repression relief; 1.1% of 370,000 active; AID 652010; inhibition, % at 6.8 µM;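 active means inhibition above the mean over all tested compounds plus 3 SD, cut at about 3.6% in these data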;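 further: 0% = DAX-1 cells with DMSO and 100% = cells lacking DAX-1 with DMSO; higher inhibition means more luminescence from relief of DAX-1 repression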
ssDAF12 agonist = activates DAF-12 receptor from parasite S. stercoralis. HEK293 ssDAF-12/GRIP1 lit1-tk-luc reporter, luminescence; % of 3 µM dafachronic acid response. activation, % at 6.8 µM. 1% of 370,000 active;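 active means activation above the mean over all tested compounds plus 3 SD, cut at about 0.9% in these data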;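 further: 0% = DMSO-only wells and 100% = 3 µM delta7-dafachronic acid wells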
hgDAF-12 ag = hgDAF-12 agonism, primary luciferase screen | HEK293 GAL4-hgDAF12 UAS-luciferase reporter, agonist luminescence; normalized to butyrate control | activation, % at 6.8 µM | 1.8% of 370,000 active;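 active means activation above a cutoff set at the mean of all screened compounds plus 3 SD, cut at about 10% in these data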;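 further: 0% = DMSO wells and 100% = sodium butyrate wells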
hcDAF-12 act = activators of H. contortus DAF-12 nuclear receptor; activation, % at 6.8 µM; 1.4% of 370,000 active; HEK293 hcDAF-12 lit1-tk-luc reporter, luminescence; 0% DMSO, 100% Δ7-dafachronic acid;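 active means activation above the mean of all tested compounds plus 3 SD, cut at about 5.5% in these data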;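 further: 100% = response to 3 µM Δ7-dafachronic acid high control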
DAX1 inh confirm = NR0B1 (human) inhibition, confirmation; shares compounds with DAX1 inh-2; inhibition, % at 6.8 µM; 87% of 2,400 active; HEK293T StAR-promoter luciferase reporter, SF-1/DAX-1 repression; AID 652134;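 active means inhibition above the average of every tested compound plus 3 SD, cut at about 3.8% in these data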;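 further: 0% = DAX-1 cells with DMSO and 100% = no DAX-1 control cells with DMSO; active compounds raise luminescence by relieving repression of the StAR reporter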
SF1 mutant ctr = nonselective inhibitor or artifact in SF-1 mutant DAX1 counter-screen. shares compounds with DAX1 inh-2. HEK293 StAR-luciferase, SF-1 AF2 mutant, luminescence. inhibition, % at 6.8 µM. 78% of 2,400 active. AID 652136;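 active means inhibition above the mean of all tested compounds plus 3 SD, cut at about 3% in these data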;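 further: 0% = DAX-1 transfected cells with DMSO and 100% = cells without DAX-1 with DMSO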
LXRb hcDAF ctr = counter-screen for hcDAF-12 agonists: agonists of human LXR-beta | AID 743027 | 3,400 tested, under 10 active | activation, % at 6.8 µM | HEK293 Gal4-LXR tk-luc reporter, luminescence, 24 h; normalized: DMSO 0%, positive control 100% | shares compounds with hcDAF-12 act;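 active means mean percent activation of the reporter above a cutoff set as the average over tested compounds plus their standard deviation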
Target sequence (P55055 whole entry, looked up, the tested form may be a part): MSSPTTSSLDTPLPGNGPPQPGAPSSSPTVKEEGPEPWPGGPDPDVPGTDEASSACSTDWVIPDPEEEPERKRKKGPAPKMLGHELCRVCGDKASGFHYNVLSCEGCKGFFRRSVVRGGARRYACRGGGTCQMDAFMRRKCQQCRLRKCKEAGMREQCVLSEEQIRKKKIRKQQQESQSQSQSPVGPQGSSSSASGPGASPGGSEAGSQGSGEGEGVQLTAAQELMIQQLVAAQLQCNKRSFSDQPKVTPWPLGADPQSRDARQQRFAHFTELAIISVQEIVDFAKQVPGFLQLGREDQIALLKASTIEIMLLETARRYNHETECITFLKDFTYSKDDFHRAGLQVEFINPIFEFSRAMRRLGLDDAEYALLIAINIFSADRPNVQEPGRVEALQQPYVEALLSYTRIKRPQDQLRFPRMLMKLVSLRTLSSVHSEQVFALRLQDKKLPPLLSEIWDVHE
hcDAF12 conf = hcDAF-12 agonism, confirmation assay; activation, % at 6.8 µM; shares compounds with hcDAF-12 act; HEK293 hcDAF-12 lit1-tk-luc reporter, luminescence; % of Δ7-dafachronic acid response; 61% of 3,400 active;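 active means mean activation across triplicate tests above the threshold derived from the earlier primary screen, cut at about 5.5% in these data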;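 further: 0% = DMSO only wells and 100% = 3 µM Δ7-dafachronic acid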
* marks the source's active call; other numbers are inactive results; . = no result given; ! = not confirmed by another sample. The list is not random: actives were taken first. Their share in the collection is about 4.1%.

SMILES	DAX1 inh-1	DAX1 inh-2	ssDAF12 agonist	hgDAF-12 ag	hcDAF-12 act	DAX1 inh confirm	SF1 mutant ctr	LXRb hcDAF ctr	hcDAF12 conf
Brc1ccc(/C=C/C=N/Nc2nc3ccccc3s2)cc1	0	0	0	1	4	.	.	.	.
CCCn1c(/C=N/Nc2nc3ccccc3[nH]2)nc2ccccc21	-2	1	0	6	1	.	.	.	.
Cc1ccc(-c2cc3nc(C)cc(C)n3n2)cc1	1	4.5*	5.6*	21*	17*	11*	6.2*	2	18*
COc1ccc(OCCSc2ncccn2)cc1	2	4.8*	-1	12*	6.9*	11*	7.8*	1	6.6*
CCOC(=O)[C@@]12CCCC3=C1N(CCC3)C(=O)[C@H]2CC(=O)NCC12CC3CC(CC(C3)C1)C2	.	0	-1	-2	0	.	.	.	.
O=C(OCc1nc2ccccc2s1)c1ccco1	1	4.9*	1	11*	9.1*	7.4*	4.7*	1	8.6*
Cc1cccc(OCC(=O)Nc2nccs2)c1C	2	12*	1	12*	8.6*	13*	8.0*	1	6.4*
CCCCCN(C(=O)Cc1c(C)n(CCCCC)c2ccccc12)c1ccc(Oc2cccnc2)c(C)c1	.	1	1	5	4	.	.	.	.
O=C(CCN1C(=O)C2CCCCC2C1=O)Nc1nc2ccc(F)cc2s1 (stereo not drawn)	2	4.7*	1	9	6.9*	13*	3.5*	2	15*
Cn1c(/C=N/Nc2nc3ccccc3[nH]2)nc2ccccc21	2	5.5*	1.9*	15*	17*	-2	-4	2	8.0*
Cc1ccccc1/C=N/NC(=O)c1sccc1C	2	6.2*	2.0*	27*	12*	15*	10*	1	5
O=C(O)c1ccc(NCc2nc3ccccc3n2Cc2ccccc2)cc1	-1	0	-1	-1	-1	.	.	.	.
CC(C)NC(=O)NC(=O)COc1ccc(Br)cc1Br	2	6.3*	0	12*	7.5*	17*	6.7*	2	6.0*
COc1ccc(OC)c2[nH]c(=O)c(CCNS(=O)(=O)c3ccc(F)cc3)cc12	2	0	-1	0	1	.	.	.	.
O=C(Nc1ccc(Nc2ccccc2)cc1)N1CCOCC1	1	0	-2	-1	-1	.	.	.	.
Nc1ccc(-c2nc3ccc(N)cc3[nH]2)cc1	-1	1	-2	-2	-1	.	.	.	.
C[C@@H]1[C@@H](c2ccccc2)c2cc3ccccc3nc2-c2nc3ccccc3cc2[C@@H]1C(=O)N1CCCC1	.	0	0	-2	1	.	.	.	.
C/C(=N\NC(=O)Cc1ccc(F)cc1)c1ccc(O)cc1	-1	0	0	-1	0	.	.	.	.
CCc1nnc(NC(=O)CSc2nc(C)cc(C)c2C#N)s1	-1	6.7*	-1	11*	7.7*	15*	8.4*	1	9.5*
Oc1c(N=Nc2ccccc2)sc2ccccc12	3	5.5*	3.5*	13*	18*	19*	7.4*	2	18*
COCCn1c(C)cc(C(=O)COC(=O)c2cccnc2SC)c1C	2	5.8*	0	9	7.7*	16*	5.6*	2	9.4*
COc1ccc2c(c1)N=C(c1[nH]c3ccccc3c1CCN1C(=O)c3ccccc3C1=O)[C@]2(O)CCN1C(=O)c2ccccc2C1=O	.	.	-2	-4	-1	.	.	.	.
Nc1ncc(-c2ccc(F)cc2)nc1N1CCN(CCO)CC1	.	1	-1	0	-1	.	.	.	.
CC(C)c1ccc(-n2cnn(-c3ncccc3[N+](=O)[O-])c2=O)cc1	1	6.8*	2.4*	22*	22*	20*	10*	2	14*
Cc1ccc(C2=NN(S(C)(=O)=O)C(c3ccc4c(c3)OCO4)C2)cc1 (stereo not drawn)	1	5.4*	0.9*	21*	13*	19*	9.0*	2	14*
SMILES	DAX1 inh-1	DAX1 inh-2	ssDAF12 agonist	hgDAF-12 ag	hcDAF-12 act	DAX1 inh confirm	SF1 mutant ctr	LXRb hcDAF ctr	hcDAF12 conf
c1ccc(-c2cn3c4c(sc3n2)CCCC4)cc1	-3	6.2*!	0	5	8.5*	10.0*	1	1	19*
Brc1csc(/C=N/Nc2nc3ccccc3s2)c1	4	5.9*	2.4*	20*	13*	15*	11*	2	9.1*
O=C(O)c1ccc(N=NNc2cccc([N+](=O)[O-])c2)cc1	2	5.1*	0	8	6.7*	14*	8.0*	1	4
Cc1cc2c(nc1C)CCCN2S(=O)(=O)c1c(C)noc1C	.	0	-1	2	1	.	.	.	.
Cc1ccsc1C(=O)N/N=C/c1ccc2c(c1)OCO2	0	7.7*	1	15*	9.1*	15*	9.4*	2	6.6*
CC(C)[C@@H](CO)NC(=O)c1ccc2c3n(nc2c1)-c1ccccc1CO3	-1	3	0	10	5	.	.	.	.
COc1ccc(CNCC#Cc2ccccc2)c(OC)c1	.	0	0	4	1	.	.	.	.
c1ccc(-c2csc(Nc3ccc4c(c3)OCO4)n2)cc1	.	22*	2.6*	21*	17*	14*	7.8*	2	17*
Cc1ccc(C#N)c(SCC(=O)Nc2nccs2)n1	0	6.3*	3.0*	20*	18*	12*	6.6*	2	22*
COc1ccc(N2C(=O)c3n[nH]c(C(C)C)c3C2c2ccc(F)cc2)cc1 (stereo not drawn)	.	0	-1	0	-2	.	.	.	.
Fc1ccc(-c2csc(N3CCOCC3)n2)cc1	4	0	0	5	2	.	.	.	.
Cc1c(C(=O)N2CCc3ccccc3C2)sc2nc(-c3ccccc3)cn12	-1	0	-1	1	-1	.	.	.	.
CC(C)(C)c1ccc(C(=O)N2CCC2(C)C(=O)NCc2ccc3c(c2)OCO3)cc1 (stereo not drawn)	.	-3	-1	-3	-1	.	.	.	.
O=C(Cc1ccccc1)NC1CCCCN(Cc2ccc(Cl)cc2)C1=O (stereo not drawn)	.	0	-1	-3	0	.	.	.	.
